This is an account of results in PubChem BioAssay.

The inhibition is the change of the read-out against control, counted positive when it falls.

The nature of assay [1]: kinase inhibitors against Plasmodium liver-stage infection, cell-based, known kinase inhibitor set, luminescence, hepatoma host viability (AID 624392).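 Also: infected cells incubated roughly two days before readout.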 Particulars: Plasmodium liver stage in hepatoma cells, luciferase luminescence, concentration not given here; liver cell % of control: measured here: host liver cell viability; parasite % of control: stronger effect = lower value.
Assay [2] relates to Hepatitis C virus NS3 helicase. Put plainly: HCV NS3 helicase inhibitors, primary screen, biochemical, fluorescence polarization, LOPAC1280 library (AID 687035; in the data active = inhibition above about 37%). Conditions: Purified HCV NS3 helicase, Cy5-dT15 ssDNA binding fluorescence polarization; stronger effect = higher value; concentration not given here.
Assay [3] can be described thus: Cy5 fluorescence quenching or enhancement artefacts, artefact control for HCV NS3 helicase inhibitor project, biochemical, LOPAC1280 (AID 687037). Conditions: Cy5-DNA-NS3h complex fluorescence interference counterscreen. A general note: Counterscreens check selectivity or assay interference.
The subject of assay [4] is Hepatitis C virus NS3 helicase. The assay can be described thus: HCV NS3 helicase inhibitors, primary screen, biochemical, fluorescence polarization, NIH Clinical Collection (AID 743270). Particulars: NS3 helicase binding to Cy5-dT15 DNA, stronger effect = higher value, concentration not given here. Background: In fluorescence polarisation assays a small probe gives low polarisation when free and higher when bound to something large.

Assay [5] addresses Single-stranded DNA-binding protein (Escherichia coli (strain K12)) (UniProt P0AGE0). The assay can be described thus: E. coli SSB displacement from DNA, counter-screen for HCV NS3 helicase inhibitor project, biochemical, fluorescence polarization, NIH Clinical Collection (AID 743271; in the data active = inhibition above about 28%). Particulars: stronger effect = higher value, concentration not given here.
Assay [6] is described as follows: fluorescence interference in NS3h assay format, artefact control for HCV NS3 helicase inhibitor project, biochemical, NIH Clinical Collection (AID 743272).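 Also: HCV NS3 helicase with a Cy5 labelled single stranded DNA probe.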 Particulars: fluorescence interference counterscreen, stronger effect = lower value.
Assay [7] is described as follows: Cy5 fluorescence interference with SSB-bound oligo, artefact control for HCV NS3 helicase inhibitor project, biochemical, NIH Clinical Collection, E. coli SSB (AID 743268).
In assay [8] the test system is Neuropilin-2 / VEGF-C interaction (human). The assay can be described thus: inhibitors of NRP2–VEGF-C binding, biochemical, microplate binding format, z-score (AID 743281). Particulars: microplate NRP2/VEGF-C binding assay.

The source made the active and inactive calls. Unless noted, no rule for the calls is given here.

With `CC(C)C(CO)Nc1nc(Nc2ccc(Cl)c(C(=O)O)c2)c2ncn(C(C)C)c2n1` (stereo not given), in assay [1], the liver cell % of control stood at 94.7% and the parasite % of control is 116% (inactive).

As for `C=CC(=O)Nc1cccc(Oc2ccnc3[nH]ccc23)c1`, in assay [1], the liver cell % of control is 102% and the parasite % of control was 56.9% (inactive).

Take `C=CCc1cccc(/C=N\NC(=O)CN2CCN(Cc3ccccc3)CC2)c1O`: in assay [2], the inhibition is 1% (inactive). The fluorescence ratio (interference) in assay [3] is 0.9 (inactive).

Regarding `CCN1CCN(Cc2ccc(NC(=O)c3cc(NC(=O)N4CCNC4=O)cc(OC)c3)cc2C(F)(F)F)CC1`, in assay [1], the liver cell % of control is 96.3% and the parasite % of control is 12.4% (active).

For the compound `O=C(O)COCCN1CCN([C@@H](c2ccccc2)c2ccc(Cl)cc2)CC1`, the inhibition in assay [4] is -1.98% (inactive); in assay [5], -1.64% (inactive). In assay [6], the fluorescence ratio was 0.95 (inactive).

On to `Cc1ccc([N+](=O)[O-])cc1S(=O)(=O)N(C)N=Cc1c[nH]c2ccc(Br)c[n+]12`, for which, in assay [1], the liver cell % of control came out at 93% and the parasite % of control was 3.49% (active).

As for `CO[C@H]1C=CO[C@@]2(C)Oc3c(C)c(O)c4c(O)c(c5c(c4c3C2=O)=NC2(CCN(CC(C)C)CC2)N=5)NC(=O)C(C)=CC=C[C@H](C)[C@H](O)[C@@H](C)[C@@H](O)[C@@H](C)[C@H](OC(C)=O)[C@@H]1C`, the fluorescence ratio in assay [7] and in assay [6] was 0.96 (inactive) each time. The inhibition in assay [4] is -2.77% (inactive); in assay [5], 1.44% (inactive).

With `Nc1ncnc2c1c(I)cn2[C@@H]1C[C@H](N)[C@@H](O)[C@H]1O`, the inhibition in assay [2] is -1% (inactive). Moreover, the fluorescence ratio (interference) in assay [3] is 0.9 (inactive).

Regarding `Fc1cccc(/C=N\N=C/c2cccc(F)c2)c1`, the inhibition in assay [2] is -2% (inactive). Moreover, the fluorescence ratio (interference) in assay [3] was 1 (inactive).

On to `CCN1CCN(Cc2ccc(NC(=O)c3cc(NC(=O)c4cc(C)on4)cc(OC)c3)cc2C(F)(F)F)CC1`, for which, in assay [1], the liver cell % of control was 99.3% and the parasite % of control is 92.3% (inactive).

Consider `CO[C@H]1C=CO[C@@]2(C)Oc3c(C)c(O)c4c(O)c(c(/C=N/N5CCN(C6CCCC6)CC5)c(O)c4c3C2=O)NC(=O)C(C)=CC=C[C@H](C)[C@H](O)[C@@H](C)[C@@H](O)[C@@H](C)[C@H](OC(C)=O)[C@@H]1C`, for which the results for the fluorescence ratio in assay [7] and in assay [6] were 1.02 (inactive) and 1.01 (inactive), respectively. In addition, the inhibition is -3.56% (inactive) in assay [4] and 9.91% (inactive) in assay [5].

As for `C=CC(=O)Nc1cccc(N2C(=O)N(c3cc(OC)cc(OC)c3)Cc3cnc(NCCCCN(CC)CC)nc32)c1`, in assay [1], the liver cell % of control is 102% and the parasite % of control is 107% (inactive).

As for `CCOC(=O)N1CCN(/[N+]([O-])=N\Oc2ccc([N+](=O)[O-])cc2[N+](=O)[O-])CC1`, the inhibition in assay [2] was -3% (inactive). Also, the fluorescence ratio (interference) in assay [3] was 1.1 (inactive).

As for `O=C1CN(/N=C\c2ccc(-c3ccc([N+](=O)[O-])cc3)o2)C(=O)N1`, in assay [2], the inhibition is -3% (inactive). Moreover, in assay [3], the fluorescence ratio (interference) is 1 (inactive).

On to `O=C(Nc1ccc(-c2csc(Nc3ccccc3)n2)cc1)c1cc([N+](=O)[O-])cc(C(F)(F)F)c1`, for which, in assay [1], the liver cell % of control was found to be 102% and the parasite % of control is 102% (inactive).

`COCCCC/C(=N/OCCN)c1ccc(C(F)(F)F)cc1`: the inhibition in assay [2] was -1% (inactive). Moreover, the fluorescence ratio (interference) in assay [3] was 1 (inactive).

`O=C(Nc1ccc(-c2csc(Nc3ccccc3)n2)cc1)c1cccc(C(F)(F)F)c1`: in assay [1], the liver cell % of control was determined as 99.8% and the parasite % of control is 99.4% (inactive).

Take `CC/C(O)=N/S(=O)(=O)c1ccc(-c2c(-c3ccccc3)noc2C)cc1`: the fluorescence ratio in assay [7] was 1.03 (inactive); in assay [6] it was 1.01 (inactive). Further, the figures for the inhibition in assay [4] and in assay [5] were -1.97% (inactive) and -2.76% (inactive), respectively.

As to `COc1cc(NC(=O)c2csc(N)n2)cc(C(=O)Nc2cccc(C(F)(F)F)c2)c1`, in assay [1], the liver cell % of control turned out to be 88.9% and the parasite % of control is 39.6% (inactive).

As for `CCN1CCN(Cc2ccc(NC(=O)c3cc(NC(=O)C4=NN(c5ccccc5)C(=O)C4)cc(OC)c3)cc2C(F)(F)F)CC1`, in assay [1], the liver cell % of control was found to be 100% and the parasite % of control was 110% (inactive).

On to `CCN1C(=O)CC(C(C)C)N(C2CCCC2)c2nc(Nc3ccc(C(=O)NC4CCN(C)CC4)cc3OC)ncc21` (stereo not given), for which, in assay [1], the liver cell % of control is 102% and the parasite % of control was 87.6% (inactive).

In the case of `C=CC(=O)Nc1cccc(Nc2ccnc(Nc3ccc(N4CCN(C)CC4)cc3)n2)c1`, in assay [1], the liver cell % of control amounted to 92.9% and the parasite % of control is 184% (inactive).

In the case of `CC(=O)/C(C)=N\O`, the inhibition in assay [2] was -1% (inactive). In addition, in assay [3], the fluorescence ratio (interference) was 1.1 (inactive).

On to `Cc1ccc2nc(CN(CCN(Cc3nc4ccc(C)cc4[nH]3)Cc3nc4ccc(C)cc4[nH]3)Cc3nc4ccc(C)cc4[nH]3)[nH]c2c1`, for which the inhibition in assay [2] was 0% (inactive). Moreover, the fluorescence ratio (interference) in assay [3] is 1 (inactive).

With `CCN1CCN(Cc2ccc(NC(=O)c3ccc(C)c(NC(=O)c4ccno4)c3)cc2C(F)(F)F)CC1`, in assay [1], the liver cell % of control is 100% and the parasite % of control was 100% (inactive).

Turning to `CO/N=C(/C(=O)N[C@@H]1C(=O)N2C(C(=O)O)=C(CSc3nc(=O)c(O)nn3C)CSC12)c1csc(N)n1` (stereo not given in full), the inhibition in assay [2] was -2% (inactive). Also, the fluorescence ratio (interference) in assay [3] was 1 (inactive).

As to `CO[C@H]1C=CO[C@@]2(C)Oc3c(C)c(O)c4c(O)c(c5c(c4c3C2=O)NC2(CCN(CC(C)C)CC2)N=5)=NC(=O)/C(C)=C\C=C[C@H](C)[C@H](O)[C@@H](C)[C@@H](O)[C@@H](C)[C@H](OC(C)=O)[C@@H]1C`, the compound was classed as inactive in assay [8].
